Measurements taken from PubChem BioAssay (Tox21).
Records with an inconclusive call do not appear. Activity calls are given as the source filed them. Unless noted, calls follow the shape of the dose curve; as a rule, active = well fitted curve in the direction sought with a large enough effect in the repeat runs; inconclusive = weak or mixed curves; inactive = no such curve, though single readings can be large; an effect the other way counts as inactive or inconclusive.

Experiments:
[1] = qHTS assay for small molecule agonists of the p53 signaling pathway (AID 651631; calls by dose curve; also: nearly all actives have a fitted effect of over 15% in size; also: potency is read from the fitted curve at half-maximal effect)
Summary of the method: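 Agonist mode screen using a stably integrated beta-lactamase gene under p53 response elements in HCT-116 cells. Compound exposure lasts 16 h at 37 °C; fluorescence intensity is measured following 2 h FRET substrate loading.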

[2] = qHTS assay for small molecules that induce genotoxicity in human embryonic kidney cells expressing luciferase-tagged ATAD5 (AID 651632); also: nearly all actives have a fitted effect of over 15% in size
Summary of the method: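 Test compounds were delivered by pin tool onto HEK293T reporter cells (2,000/well) expressing ATAD5 fused to luciferase. After 16 hr at 37C, 5% CO2, Amplite was added for 30 min at room temperature and luminescence was measured.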

[3] = qHTS assay for small molecule agonists of the p53 signaling pathway - cell viability (AID 651633; calls by dose curve;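 also: p53RE-bla HCT reporter cells with a stable beta-lactamase p53 reporter; series mostly up to about 83 µM; nearly all actives have a fitted effect of over 30% in size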)
Summary of the method: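 p53RE-bla cells were treated with compound for 16 hours at 37 C. Cytotoxicity was then measured as CellTiter-Glo luminescence after 30 min at room temperature.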

[4] = qHTS assay for small molecules that induce genotoxicity in human embryonic kidney cells expressing luciferase-tagged ATAD5 - cell viability (AID 651634; calls by dose curve; also: nearly all actives have a fitted effect of over 25% in size; also: potency is read from the fitted curve at half-maximal effect)
Summary of the method: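 Quantitative high-throughput format. HEK293T cells expressing ATAD5 fused to luciferase were plated at 2,000 cells/well and treated 15.5 hr with compound versus DMSO. Viability was determined by fluorescent live-cell protease substrate, 30 min at 37C.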

[5] = qHTS assay for small molecule disruptors of the mitochondrial membrane potential - cell viability (AID 720634; calls by dose curve;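 also: human HepG2 liver cancer cells; series mostly up to about 83 µM; nearly all actives have a fitted effect of over 20% in size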)
Summary of the method: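 Same-well counter-screen: following the MMP dye addition, CellTiter-Glo was added to 1 hr compound-treated HepG2 cells and luminescence read after 30 min at room temperature.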

[6] = qHTS assay for small molecule disruptors of the mitochondrial membrane potential (AID 720635); also: potency is read from the fitted curve at half-maximal effect
Summary of the method: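 HepG2 cells exposed to compound 1 hr at 37C, then Mito-MPS dye 30 min. Ratio read of aggregate (540/590 nm) versus monomer (490/535 nm) fluorescence.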

[7] = qHTS assay to test for compound auto fluorescence at 590 nm (red) in HepG2 cells (AID 720674)
Summary of the method: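 HepG2 cells, 2,000 per well in MEM with 10% FBS, attached overnight at 37 C, then got 23 nL compound or DMSO. After 1 hr at 37 C, 5% CO2, red fluorescence was read at 540/590 nm against Rose Bengal sodium as reference.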

[8] = qHTS assay to test for compound auto fluorescence at 535 nm (green) in HepG2 cells (AID 720675)
[9] = qHTS assay to test for compound auto fluorescence at 460 nm (blue) in HEK293 cells (AID 720678)
Summary of the method: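 After cell attachment (4-5 hr, 37C), compounds were pinned onto HEK293 monolayers in 10% dialyzed FBS medium. The blue channel (405/460 nm) was read following overnight culture. Equivalency was calculated against triamterene.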

[10] = qHTS assay to test for compound auto fluorescence at 590 nm (red) in HEK293 cells (AID 720679)
Summary of the method: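 Plates of HEK293 cells (10% dialyzed FBS) are treated with 23 nL compound or DMSO vehicle after a 4-5 hr attachment period, incubated overnight at 37C, and read for red fluorescence at 540/590nm.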

[11] = qHTS assay to test for compound auto fluorescence at 535 nm (green) in HEK293 cells (AID 720680)
[12] = qHTS assay to test for compound auto fluorescence at 460 nm (blue) in HEK293 cell free culture (AID 720681)
Summary of the method: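 Compounds were added to cell-free DMEM with 10% FBS and fluorescence read directly. The blue channel used 405 nm excitation and 460 nm emission, with triamterene as the reference fluorophore.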

[13] = qHTS assay to test for compound auto fluorescence at 535 nm (green) in HEK293 cell free culture (AID 720682)
Summary of the method: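 No cells present: wells hold DMEM supplemented with 10% FBS, into which compound or vehicle is pinned. Green emission is then recorded (485 nm excitation, 535 nm emission) and scaled to fluorescein.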

[14] = qHTS assay to test for compound auto fluorescence at 590 nm (red) in HEK293 cell free culture (AID 720683)
Summary of the method: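 Cell-free wells of DMEM with 10% FBS received compound, and intrinsic fluorescence was read at excitation/emission 540/590 nm. Values expressed as equivalence to Rose Bengal sodium.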

[15] = qHTS assay to test for compound auto fluorescence at 590 nm (red) in HepG2 cell free culture (AID 720684)
Summary of the method: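 Rose Bengal sodium served as the reference for red signal. Test compounds were dispensed into serum-containing MEM (10% FBS) without cells, and plates were read at 540/590 nm.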

[16] = qHTS assay to test for compound auto fluorescence at 460 nm (blue) in HepG2 cell free culture (AID 720685)
Summary of the method: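 Cell-free plates of MEM plus 10% FBS received 23 nL compound or DMSO vehicle; blue-channel (405/460 nm) intensity scored against triamterene as reference fluorophore.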

[17] = qHTS assay to test for compound auto fluorescence at 535 nm (green) in HepG2 cell free culture (AID 720686)
[18] = target: Glucocorticoid receptor (Homo sapiens) (UniProt P04150); experiment: qHTS assay to identify small molecule agonists of the glucocorticoid receptor (GR) signaling pathway (AID 720691; active = well fitted activation curve with a large enough effect in the signal ratio in the repeat runs, not every such curve was filed as active; the % refers to the signal ratio)
Summary of the method: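 A HeLa cervical cancer line expressing GR and a glucocorticoid response element-driven beta-lactamase gene is treated with compounds for 18 h; LiveBLAzer B/G FRET substrate is then applied and fluorescence read.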

[19] = target: Glucocorticoid receptor (Homo sapiens) (UniProt P04150); experiment: qHTS assay to identify small molecule antagonists of the glucocorticoid receptor (GR) signaling pathway (AID 720692; active = well fitted inhibition curve with a large enough effect in the signal ratio in the repeat runs, not every such curve was filed as active; the % refers to the signal ratio)
Summary of the method: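 GRE-bla HeLa line, dex-stimulated (5 nM final). Compound exposure 18 h, 37 C. Beta-lactamase FRET read after 2 h RT substrate.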

[20] = qHTS assay to test for compound auto fluorescence at 460 nm (blue) in HepG2 cells (AID 720687)
Summary of the method: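 HepG2 cells in MEM with 10% FBS, attached overnight at 37 C, were exposed to compound or DMSO for 1 hr at 37 C, 5% CO2. Blue fluorescence was read at 405/460 nm, with triamterene as reference fluorophore.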

Measured: Potency

Chain of Glucocorticoid receptor (Homo sapiens) (P04150 whole entry, looked up): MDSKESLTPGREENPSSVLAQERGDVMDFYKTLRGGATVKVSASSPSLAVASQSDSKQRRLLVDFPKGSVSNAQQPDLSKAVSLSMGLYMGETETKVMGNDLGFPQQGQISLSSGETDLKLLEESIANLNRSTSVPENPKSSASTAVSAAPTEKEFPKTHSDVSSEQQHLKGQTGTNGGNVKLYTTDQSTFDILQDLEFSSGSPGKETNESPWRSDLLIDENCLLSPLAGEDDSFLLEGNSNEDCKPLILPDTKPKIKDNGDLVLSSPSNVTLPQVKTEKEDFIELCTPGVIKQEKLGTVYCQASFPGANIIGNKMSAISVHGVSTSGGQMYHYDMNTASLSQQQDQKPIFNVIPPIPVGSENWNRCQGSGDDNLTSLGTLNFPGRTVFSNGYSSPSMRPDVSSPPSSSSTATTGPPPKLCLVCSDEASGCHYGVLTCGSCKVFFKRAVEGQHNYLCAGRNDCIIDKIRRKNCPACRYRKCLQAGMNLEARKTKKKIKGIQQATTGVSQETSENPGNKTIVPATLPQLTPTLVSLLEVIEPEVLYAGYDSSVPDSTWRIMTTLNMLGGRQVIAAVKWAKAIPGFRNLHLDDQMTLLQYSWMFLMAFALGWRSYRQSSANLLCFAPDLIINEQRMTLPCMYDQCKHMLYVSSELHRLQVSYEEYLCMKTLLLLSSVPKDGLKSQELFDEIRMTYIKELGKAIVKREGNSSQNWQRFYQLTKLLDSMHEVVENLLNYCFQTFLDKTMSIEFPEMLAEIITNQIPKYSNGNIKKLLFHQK

CCCCC(=O)Cl
not listed: [20]
inactive: all other assays above

COc1cc(OC)nc(Sc2cccc(Cl)c2C(=O)O)n1
not listed: [14] | [15]
inactive: all other assays above

[As]#[In]
not listed: [12] | [18] | [19]
inactive: all other assays above

Nc1cc(Cl)ccc1O
active: [1] 26.4 µM | [4] 23.5 µM | [6] 9.37 µM
not listed: [18] | [19]
inactive: all other assays above

CCCSC(=O)N(CCC)CCC
not listed: [12] | [19] | [20]
inactive: all other assays above

CSc1ccc(C(=O)C(C)(C)N2CCOCC2)cc1
not listed: [6] | [18] | [19]
inactive: all other assays above

O=C(NCO)NCO
inactive: all assays above

C[N+](=O)[O-]
not listed: [13] | [15] | [18] | [19]
inactive: all other assays above

CC(=O)CC(c1ccc(Cl)cc1)c1c(O)c2ccccc2oc1=O (stereo not drawn)
active: [6] 32.1 µM
not listed: [12] | [18] | [19]
inactive: all other assays above

CC(=O)CCc1ccc2c(c1)OCO2
not listed: [19]
inactive: all other assays above

O=P(O)(Oc1ccccc1)Oc1ccccc1
inactive: all assays above

BrCCCCCCBr
not listed: [7] | [18]
inactive: all other assays above

CC(=O)Nc1cc([As](=O)(O)O)ccc1O
not listed: [20]
inactive: all other assays above

COC(=O)C(c1ccccc1)C1CCCCN1 (stereo not drawn)
not listed: [7] | [12]
inactive: all other assays above
